Reference: PubChem BioAssay (NCATS)
Values joined by “and” are separate entries in the source; they are usually repeats but may differ in a detail not shown here. Equal values may be shown once. Inconclusive results are not listed. Active and inactive are the calls of the source. Unless noted, calls follow the shape of the dose curve; as a rule, active = well fitted inhibition curve with a large enough effect; inconclusive = small, poorly fitted or top-dose-only effect; inactive = flat fitted curve, though single readings scatter.

How the values were obtained:
[1] = Drug repurposing screens with cells derived from glioblastoma tumor samples (AID 1345199); conditions: GBM patient neurospheres viability, ATP luminescence, 48 h; also: % is scaled to controls: 0 for no effect and ±100 for the full control effect; nearly all actives have a fitted effect of over 40% in size
Procedure, shortened: (§1)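 Four patient lines of CD133+ GBM neurospheres were screened at several concentrations; hits were retested in those lines plus three slower-growing GBM lines, using 48-hour treatment and ATP-based viability.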

astro = control astrocytes; experiment: as above; conditions: viability, ATP luminescence, 48 h; series mostly up to 45.9 µM
Procedure, shortened: as §1

[2] = target: Nuclear receptor subfamily 1 group I member 2 (Rattus norvegicus) (UniProt Q9R1A7); experiment: qHTS assay for small molecule activators of the rat pregnane X receptor (rPXR) signaling pathway (AID 651751; call rule not given here; also: 0% is about no effect); conditions: rPXR reporter cells, luciferase (One-Glo), 24 h
Sequence of Nuclear receptor subfamily 1 group I member 2 (Rattus norvegicus) (Q9R1A7 whole entry, looked up): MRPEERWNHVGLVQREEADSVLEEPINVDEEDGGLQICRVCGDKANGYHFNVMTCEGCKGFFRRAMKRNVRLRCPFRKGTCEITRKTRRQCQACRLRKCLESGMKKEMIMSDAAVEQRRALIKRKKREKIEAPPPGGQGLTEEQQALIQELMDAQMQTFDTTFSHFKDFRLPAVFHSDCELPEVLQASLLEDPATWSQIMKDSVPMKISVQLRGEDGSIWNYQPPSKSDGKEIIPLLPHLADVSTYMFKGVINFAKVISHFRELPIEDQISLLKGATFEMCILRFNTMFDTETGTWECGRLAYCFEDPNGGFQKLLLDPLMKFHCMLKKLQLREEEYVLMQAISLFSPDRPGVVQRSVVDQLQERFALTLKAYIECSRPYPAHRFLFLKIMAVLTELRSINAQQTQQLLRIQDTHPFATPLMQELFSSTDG

[3] = qHTS assay for small molecule activators of the human pregnane X receptor (PXR) signaling pathway (AID 720659; call rule not given here; also: 0% is about no effect); conditions: DPX-2 HepG2 CYP3A4-luciferase, 24 h; series mostly up to 92.3 µM
[4] = at 20 µM (top of the series), tumour line C
[5] = at 21.2 µM (top of the series), tumour line B
[6] = at 21.2 µM (top of the series), tumour line D
[7] = at 45.9 µM (top of the series), tumour line B
[8] = at 45.9 µM (top of the series), tumour line D
[9] = at 46 µM (top of the series), tumour line A
[10] = at 46.1 µM (top of the series), tumour line C

CCOC(=O)OC(C)OC(=O)[C@@H]1N2C(=O)[C@@H](NC(=O)[C@H](N)c3ccccc3)[C@H]2SC1(C)C (stereo partly specified)
inactive: activity, negative = cell killing [1, 4] 7.44% | activity, negative = cell killing [1, 5] -8.91% | activity, negative = cell killing [1, 6] -1.55% | outcome (astro)

Cc1ccc(C(C)C)c(O)c1
inactive: activity, negative = cell killing [1, 7] -5.11% | activity, negative = cell killing [1, 8] -0.376% | activity, negative = cell killing [1, 9] -10.8% | activity, negative = cell killing [1, 10] 0.583% | outcome (astro) | max response [2] -0.755% | outcome [3]

Cc1c(N(C)C)c(=O)n(-c2ccccc2)n1C
inactive: activity, negative = cell killing [1, 7] -5.14% | activity, negative = cell killing [1, 8] -8.5% | activity, negative = cell killing [1, 9] -17.7% | activity, negative = cell killing [1, 10] -17.7% | max response [2] -0.504% and 0.241% | outcome [3]

CC(=O)NS(=O)(=O)c1ccc(N)cc1
inactive: activity, negative = cell killing [1, 7] -8.29% | activity, negative = cell killing [1, 8] -18.7% | activity, negative = cell killing [1, 9] -22.6% | activity, negative = cell killing [1, 10] -4.02% | outcome (astro) | max response [2] -2.2% | outcome [3]

CC(=O)N[C@@H](Cc1ccc(O)cc1)C(=O)O
inactive: activity, negative = cell killing [1, 7] -9.92% | activity, negative = cell killing [1, 8] -7.49% | activity, negative = cell killing [1, 10] 6.62% | outcome (astro)

Cc1onc(-c2ccccc2)c1-c1ccc(S(N)(=O)=O)cc1
inactive: activity, negative = cell killing [1, 7] -8.7% | activity, negative = cell killing [1, 8] -24.2% | activity, negative = cell killing [1, 10] -2.89% | outcome (astro)

Nc1ccc(S(=O)(=O)c2ccc(N)cc2)cc1
inactive: activity, negative = cell killing [1, 7] -14.4% | activity, negative = cell killing [1, 8] 8.15% | activity, negative = cell killing [1, 9] -30% | activity, negative = cell killing [1, 10] -8.46% | max response [2] -2.07% and 2.17% | outcome [3]

OC[C@@H](O)[C@@H](O)[C@H](O)[C@H](O)CO
inactive: activity, negative = cell killing [1, 7] -7.17% | activity, negative = cell killing [1, 8] -4.25% | activity, negative = cell killing [1, 9] -11.8% | activity, negative = cell killing [1, 10] -0.87% | outcome (astro) | max response [2] -1.36% | outcome [3]

CC(C)=CCC[C@@](C)(O)[C@H]1CC=C(C)CC1
inactive: activity, negative = cell killing [1, 7] -3.12% | activity, negative = cell killing [1, 8] 18.2% | activity, negative = cell killing [1, 10] -10.5% | outcome (astro)

COc1ccc(Cc2cnc(N)nc2N)cc1OC
inactive: activity, negative = cell killing [1, 7] 11% | activity, negative = cell killing [1, 8] -18.1% | activity, negative = cell killing [1, 10] -4.34% | outcome (astro)

Cc1ccc(S(=O)(=O)NC(=O)NC2CCCCCCC2)cc1
inactive: activity, negative = cell killing [1, 7] -4.76% | activity, negative = cell killing [1, 8] 3.34% | activity, negative = cell killing [1, 9] -27.8% | outcome (astro)

O=C(CCBr)N1CCN(C(=O)CCBr)CC1
inactive: activity, negative = cell killing [1, 7] -9.14% | activity, negative = cell killing [1, 8] -7.7% | activity, negative = cell killing [1, 10] -5.97% | outcome (astro)

O=C1CC[C@@H](C(=O)O)N1
inactive: activity, negative = cell killing [1, 7] -10.6% | activity, negative = cell killing [1, 8] -16.2% | activity, negative = cell killing [1, 10] 1.94% | outcome (astro)

CC(C)=CCC/C(C)=C/CO
inactive: activity, negative = cell killing [1, 7] -6.27% | activity, negative = cell killing [1, 8] 1.11% | activity, negative = cell killing [1, 9] -25.2% | activity, negative = cell killing [1, 10] 8.23% | max response [2] 1.1%

CCN[C@H]1CN(CCCOC)S(=O)(=O)c2sc(S(N)(=O)=O)cc21
inactive: activity, negative = cell killing [1, 4] -0.607% | activity, negative = cell killing [1, 5] -9.2% | activity, negative = cell killing [1, 6] 8.52% | outcome (astro)

NS(=O)(=O)c1cc(-c2nn[nH]n2)c(NCc2cccs2)cc1Cl
inactive: activity, negative = cell killing [1, 7] 0.416% | activity, negative = cell killing [1, 8] -1.64% | activity, negative = cell killing [1, 10] -29.2% | outcome (astro)

c1ccc2[nH]ccc2c1
inactive: activity, negative = cell killing [1, 7] -8.88% | activity, negative = cell killing [1, 9] -21.8% | activity, negative = cell killing [1, 10] 0.178% | outcome (astro)

CC(=O)Nc1ccccc1
inactive: activity, negative = cell killing [1, 7] -6.03% | activity, negative = cell killing [1, 8] -14.5% | activity, negative = cell killing [1, 9] -21.5% | activity, negative = cell killing [1, 10] 6.02% | max response [2] 2.33% | outcome [3]

NS(=O)(=O)c1ccc(NC(=O)CCC(=O)O)cc1
inactive: activity, negative = cell killing [1, 7] -12.7% | activity, negative = cell killing [1, 8] 0.766% | activity, negative = cell killing [1, 10] -4.81% | outcome (astro)

C[C@@H](N)C(=O)O
inactive: activity, negative = cell killing [1, 7] -7.83% | activity, negative = cell killing [1, 8] -21.5% | activity, negative = cell killing [1, 10] 15% | outcome (astro)

Nc1c2c(nc3c1CCC3)CCCC2
inactive: activity, negative = cell killing [1, 7] -2.28% | activity, negative = cell killing [1, 8] -13.4% | activity, negative = cell killing [1, 10] -27.2% | outcome (astro)

CC(=O)Nc1ccc(C(=O)O)cc1
inactive: activity, negative = cell killing [1, 7] -15.7% | activity, negative = cell killing [1, 8] 14.1% | activity, negative = cell killing [1, 9] -33.2% | activity, negative = cell killing [1, 10] -22.1% | outcome (astro) | max response [2] 0.613% | outcome [3]

O=C(c1ccccc1)C(O)c1ccccc1 (stereo unspecified)
inactive: activity, negative = cell killing [1, 7] 4.63% | activity, negative = cell killing [1, 8] -16.7% | activity, negative = cell killing [1, 9] -19% | activity, negative = cell killing [1, 10] -3.13% | outcome (astro) | max response [2] 4.81% and 0.908% | outcome [3]

Cc1cccc(Nc2ccccc2C(=O)O)c1C
inactive: activity, negative = cell killing [1, 7] -15.4% | activity, negative = cell killing [1, 8] -14.4% | activity, negative = cell killing [1, 9] -20% | activity, negative = cell killing [1, 10] -15.4% | max response [2] 2.62%

Cc1cc(O)cc(C)c1Cl
inactive: activity, negative = cell killing [1, 7] 0.561% | activity, negative = cell killing [1, 8] -6% | activity, negative = cell killing [1, 9] -20% | activity, negative = cell killing [1, 10] 6.74% | max response [2] 1.15% | outcome [3]

CCCCCCCC(=O)OCC(COC(=O)CCCCCCC)OC(=O)CCCCCCC
inactive: activity, negative = cell killing [1, 7] -10.1% | activity, negative = cell killing [1, 8] -25.3% | activity, negative = cell killing [1, 10] -9.12% | outcome (astro) | max response [2] -0.801% | outcome [3]
